Laboratory results from PubChem BioAssay (NCI).
About 79,000 compounds went through this panel and 15% of them were active in at least one assay; those are over-represented in the sample as a whole. Active and inactive are the calls of the source. Rule as the data show it: active = growth inhibition above about 70%; inactive = the rest.

Experiments:
[1] = NCI Yeast Anticancer Drug Screen. Data for the rad14 strain (AID 159);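 also: 0% = growth of vehicle-treated control cultures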; conditions: S. cerevisiae rad14 strain growth inhibition, active compounds read high
Procedure, shortened: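 Growth inhibition vs vehicle controls; genetically altered yeast strain (DNA damage repair defect) treated with test compounds.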

[2] = NCI Yeast Anticancer Drug Screen. Data for the sgs1 mgt1 strain (AID 161);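 also: 0% = growth of cultures given vehicle only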; conditions: S. cerevisiae sgs1 mgt1 strain, active compounds read high
Procedure, shortened: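 Growth of a repair-deficient yeast mutant was monitored after compound treatment and expressed as inhibition relative to vehicle-treated cultures.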

[3] = NCI Yeast Anticancer Drug Screen. Data for the CLN2oe strain (AID 163);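 also: 0% = growth of vehicle-only control cultures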; conditions: S. cerevisiae CLN2oe strain, active compounds read high
Procedure, shortened: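 Compound-treated yeast; growth vs vehicle ctrl = % inhibition. Genetically altered strain (cell-cycle control).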

[4] = NCI Yeast Anticancer Drug Screen. Data for the cln2 rad14 strain (AID 165);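 also: 0% = growth equal to vehicle treated cultures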; conditions: S. cerevisiae cln2 rad14 strain, active compounds read high
Procedure, shortened: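 Growth inhibition, relative to vehicle-treated controls, is the read-out. The test organism is a yeast strain with defined genetic alterations, cln2 rad14.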

[5] = NCI Yeast Anticancer Drug Screen. Data for the bub3 strain (AID 167); conditions: S. cerevisiae bub3 mutant strain, active compounds read high
Procedure, shortened: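 Readout: yeast growth inhibition, expressed relative to vehicle-only wells. The test organism is a mutant strain from a panel with lesions in DNA repair or checkpoint genes.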

[6] = NCI Yeast Anticancer Drug Screen. Data for the wt2 strain (AID 169);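 also: 0% = growth of vehicle-treated yeast cultures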; conditions: S. cerevisiae wt2 strain growth inhibition, active compounds read high
Procedure, shortened: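 Compound exposure of yeast; growth compared with vehicle controls; inhibition reported.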

[7] = NCI Yeast Anticancer Drug Screen. Data for the mlh1 strain (AID 171);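 also: 0% = growth of vehicle-treated control cultures of the same strain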; conditions: S. cerevisiae mlh1 strain growth inhibition, active compounds read high
Procedure, shortened: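 Compounds are applied to a genetically altered yeast strain, and its growth is compared with that of vehicle-treated cultures to give percent inhibition.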

[8] = NCI Yeast Anticancer Drug Screen. Data for the mlh1 rad18 strain (AID 175); conditions: S. cerevisiae mlh1 rad18 strain growth inhibition, active compounds read high
Procedure, shortened: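 Cells of a genetically altered yeast strain, deficient in DNA damage repair, were treated with compound. Their growth was then compared with that of vehicle-treated cultures to give inhibition.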

[9] = NCI Yeast Anticancer Drug Screen. Data for the rad18 strain (AID 177); conditions: S. cerevisiae rad18 mutant growth inhibition, active compounds read high
Procedure, shortened: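 Compounds are applied to a repair-deficient yeast strain, and growth is compared with that of vehicle-treated cultures to give percent inhibition.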

[10] = NCI Yeast Anticancer Drug Screen. Data for the rad52 strain (AID 147);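 also: 0% = growth of vehicle-treated control cultures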; conditions: S. cerevisiae rad52 mutant growth inhibition, active compounds read high
Procedure, shortened: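 DNA repair-defective yeast; compound exposure; growth scored against vehicle controls.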

[11] = NCI Yeast Anticancer Drug Screen. Data for the wt1 strain (AID 149);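 also: 0% = growth of vehicle-treated wt1 cultures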; conditions: S. cerevisiae wt1 strain (SPY 50644) growth inhibition, active compounds read high
Procedure, shortened: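 Growth inhibition read against vehicle controls after compound exposure of the wt1 yeast strain.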

[12] = NCI Yeast Anticancer Drug Screen. Data for the mgt1 strain (AID 153); conditions: S. cerevisiae mgt1 mutant growth inhibition, active compounds read high
Procedure, shortened: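 Growth inhibition relative to vehicle controls was scored for the mgt1 yeast strain after compound exposure.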

[13] = NCI Yeast Anticancer Drug Screen. Data for the rad50 strain (AID 155);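 also: 0% = growth of vehicle-only cultures of the same strain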; conditions: S. cerevisiae rad50 strain growth inhibition, active compounds read high
Procedure, shortened: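 Readout: growth inhibition relative to vehicle-treated cultures. Compound exposure was carried out in a genetically defined yeast strain deficient in DNA damage repair.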

[14] = NCI Yeast Anticancer Drug Screen. Data for the mec2-1 strain (AID 157); conditions: S. cerevisiae mec2-1 strain, active compounds read high
Procedure, shortened: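 Growth inhibition is read against vehicle-treated controls after compound exposure of the mec2-1 yeast strain, which is defective in DNA damage repair or cell cycle control.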

[15] = NCI Yeast Anticancer Drug Screen. Data for the sgs1 strain (AID 173);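 also: 0% = growth of vehicle-only control cultures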; conditions: S. cerevisiae sgs1 mutant, active compounds read high
Procedure, shortened: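 Compounds applied to genetically altered yeast; growth compared with vehicle-treated cultures to give % inhibition.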

[16] = NCI Yeast Anticancer Drug Screen. Data for the rad50EPP+ strain (AID 151);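 also: 0% = growth of vehicle-treated control cultures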; conditions: S. cerevisiae rad50 mutant strain, active compounds read high
Procedure, shortened: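 rad50EPP+ yeast treated with test compounds. Readout: growth vs vehicle control.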

[17] = at 5.0 µM (retest, dose inferred, filed as 0.5)
[18] = at 50.0 µM (retest, dose inferred, filed as 5.0)

Measured: growth inhibition

Cc1cc(OCc2nc(N)nc(N)c2-c2ccc(Cl)c(Cl)c2)ccc1[N+](=O)[O-]
active: [2]; [18] 75% | [2]; at 50.0 µM 98.7% | [4]; at 50.0 µM 95% | [5]; at 50.0 µM 79.9% | [8]; [18] 85% | [8]; at 50.0 µM 98.5%
inactive: [1]; at 100.0 µM 3% | [2]; [17] 54% | [3]; at 1.2 µM 0% | [3]; at 3.7 µM 2% | [3]; at 11.0 µM 0% | [3]; at 33.0 µM 4% | [3]; at 100.0 µM 6% | [4]; [17] -1% | [4]; [18] 30% | [5]; at 1.2 µM 0% | [5]; at 3.7 µM -1% | [5]; [17] -9% | [5]; at 11.0 µM 0% | [5]; at 33.0 µM -2% | [5]; [18] 53% | [5]; at 100.0 µM 20% | [6]; at 1.2 µM 2% | [6]; at 3.7 µM 4% | [6]; at 11.0 µM 4% | [6]; at 33.0 µM 4% | [6]; at 100.0 µM 5% | [7]; at 1.2 µM 0% | [7]; at 3.7 µM 0% | [7]; at 11.0 µM 0% | [7]; at 33.0 µM -1% | [7]; at 100.0 µM 13% | [8]; [17] 26% | [9]; at 1.2 µM -3% | [9]; at 3.7 µM -4% | [9]; at 11.0 µM -8% | [9]; at 33.0 µM -15% | [9]; at 100.0 µM -23%

CCc1c(Cl)c(C)c(Cl)c(O)c1Cl
active: [10]; at 33.0 µM 97% | [10]; at 100.0 µM 99% | [11]; at 33.0 µM 93% | [11]; at 100.0 µM 98% | [12]; at 33.0 µM 98% | [12]; at 100.0 µM 99% | [13]; at 33.0 µM 96% | [13]; [18] 98% | [13]; at 50.0 µM 92% | [13]; at 100.0 µM 99% | [14]; at 33.0 µM 95% | [14]; [18] 98% | [14]; at 50.0 µM 93.3% | [14]; at 100.0 µM 97% | [1]; at 33.0 µM 98% | [1]; at 100.0 µM 99% | [2]; [18] 97% | [2]; at 50.0 µM 93.8% | [3]; at 33.0 µM 90% | [3]; at 100.0 µM 99% | [4]; [18] 98% | [4]; at 50.0 µM 92.8% | [5]; at 33.0 µM 96% | [5]; [18] 98% | [5]; at 50.0 µM 92.9% | [5]; at 100.0 µM 99% | [6]; at 33.0 µM 97% | [6]; at 100.0 µM 99% | [7]; at 33.0 µM 95% | [7]; at 100.0 µM 99% | [15]; at 33.0 µM 96% | [15]; at 100.0 µM 99% | [8]; [18] 98% | [8]; at 50.0 µM 92% | [9]; at 33.0 µM 96% | [9]; at 100.0 µM 99%
inactive: [10]; at 1.2 µM -22% | [10]; at 3.7 µM -30% | [10]; at 11.0 µM -9% | [11]; at 1.2 µM -27% | [11]; at 3.7 µM -25% | [11]; at 11.0 µM 1% | [12]; at 1.2 µM -33% | [12]; at 3.7 µM -32% | [12]; at 11.0 µM -14% | [13]; at 1.2 µM -11% | [13]; at 3.7 µM -28% | [13]; [17] 57% | [13]; at 11.0 µM 6% | [14]; at 1.2 µM -28% | [14]; at 3.7 µM -12% | [14]; [17] 61% | [14]; at 11.0 µM 2% | [1]; at 1.2 µM -11% | [1]; at 3.7 µM -12% | [1]; at 11.0 µM 10% | [2]; [17] -16% | [3]; at 1.2 µM 13% | [3]; at 3.7 µM 17% | [3]; at 11.0 µM 11% | [4]; [17] 38% | [5]; at 1.2 µM 1% | [5]; at 3.7 µM -4% | [5]; [17] 16% | [5]; at 11.0 µM 5% | [6]; at 1.2 µM -8% | [6]; at 3.7 µM -12% | [6]; at 11.0 µM 2% | [7]; at 1.2 µM -12% | [7]; at 3.7 µM -8% | [7]; at 11.0 µM 7% | [15]; at 1.2 µM -4% | [15]; at 3.7 µM -13% | [15]; at 11.0 µM 14% | [8]; [17] 38% | [9]; at 1.2 µM -19% | [9]; at 3.7 µM -32% | [9]; at 11.0 µM -19%

CCOP(=O)(OCC)/C(C#N)=C/c1cccc(Oc2ccccc2)c1
inactive: [10]; at 1.2 µM -17% | [10]; at 3.7 µM -14% | [10]; at 11.0 µM 60% | [16]; at 1.2 µM 0% | [16]; at 3.7 µM -7% | [16]; at 11.0 µM 7% | [16]; at 33.0 µM 7% | [16]; at 100.0 µM 62% | [12]; at 1.2 µM -32% | [12]; at 3.7 µM -40% | [12]; at 11.0 µM 28% | [13]; at 1.2 µM -30% | [13]; at 3.7 µM -30% | [13]; [17] 2% | [13]; at 11.0 µM 42% | [14]; at 1.2 µM -8% | [14]; at 3.7 µM 1% | [14]; [17] -7% | [14]; at 11.0 µM 45% | [1]; at 1.2 µM -40% | [1]; at 3.7 µM -39% | [1]; at 11.0 µM 35% | [2]; [17] 1% | [3]; at 1.2 µM -12% | [3]; at 3.7 µM -23% | [3]; at 11.0 µM 42% | [4]; [17] -4% | [5]; at 1.2 µM -11% | [5]; at 3.7 µM -19% | [5]; [17] 22% | [5]; at 11.0 µM 41% | [6]; at 1.2 µM 1% | [6]; at 3.7 µM 1% | [6]; at 11.0 µM 38% | [7]; at 1.2 µM -2% | [7]; at 3.7 µM 9% | [7]; at 11.0 µM 48% | [15]; at 1.2 µM 10% | [15]; at 3.7 µM 3% | [15]; at 11.0 µM 44% | [8]; [17] -8% | [8]; [18] -3% | [9]; at 1.2 µM -6% | [9]; at 3.7 µM -16% | [9]; at 11.0 µM 53%
active: [10]; at 33.0 µM 95% | [10]; at 100.0 µM 96% | [12]; at 33.0 µM 95% | [12]; at 100.0 µM 96% | [13]; at 33.0 µM 96% | [13]; [18] 96% | [13]; at 50.0 µM 90.2% | [13]; at 100.0 µM 96% | [14]; at 33.0 µM 97% | [14]; [18] 98% | [14]; at 50.0 µM 93.5% | [14]; at 100.0 µM 98% | [1]; at 33.0 µM 94% | [1]; at 100.0 µM 96% | [2]; [18] 96% | [2]; at 50.0 µM 91.2% | [3]; at 33.0 µM 97% | [3]; at 100.0 µM 97% | [4]; [18] 97% | [4]; at 50.0 µM 90.5% | [5]; at 33.0 µM 97% | [5]; [18] 95% | [5]; at 50.0 µM 90.3% | [5]; at 100.0 µM 97% | [6]; at 33.0 µM 96% | [6]; at 100.0 µM 97% | [7]; at 33.0 µM 96% | [7]; at 100.0 µM 97% | [15]; at 33.0 µM 97% | [15]; at 100.0 µM 98% | [8]; at 50.0 µM 88.8% | [9]; at 33.0 µM 97% | [9]; at 100.0 µM 97%
